# PubChem BioAssay (NCATS)
# Inconclusive results are not listed. Calls of active or inactive are those of the source. The call rests on the fitted dose curve; in most records, active means well fitted curve in the direction sought with a large enough effect; inconclusive means small, poorly fitted or top-dose-only effect, or another doubt; inactive means no such curve, though single readings can be large; an effect the other way counts as inactive or inconclusive.
# Tested on: not listed separately
# Assay: qHTS of pediatric cancer cell lines to identify multiple opportunities for drug repurposing: Confirmatory screen for OHS-50 cells (AID 1347128);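 further: compound exposure lasted 48 h at 37 degrees C; nearly all actives have a fitted effect of over 55% in size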; on activity change, negative = cytotoxic: on the % scale 0 is the no-effect control and ±100 the full control effect
# Conditions: OHS-50 osteosarcoma cells viability; series mostly up to 45.9 µM; activity change, negative = cytotoxic: at the top concentration
# Outline: (§1)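 Cells (500-1,000/well) rested 5 h, then received compounds for 48 h; metabolically active cells were measured by CellTiter-Glo luminescence. Final concentrations spanned up to 46 µM (MIPE, 11-point) or 0.59 nM-46 µM (NPC, 8-point) in primary screens, 11-point in follow-ups.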
# Potency means the concentration at half of the fitted maximal effect.
Structure (SMILES),"activity change, negative = cytotoxic",Potency
C[C@]12CC[C@@H]3c4ccc(O)cc4C[C@@H](CCCCCCCCCS(=O)CCCC(F)(F)C(F)(F)F)[C@H]3[C@@H]1CC[C@@H]2O (stereo partly drawn),-23.3% (inactive),–
C[n+]1cc2c3c(ccc2c2ccc4cc5c(cc4c21)OCO5)OCO3,–,2.57 µM (active)
NCCCNCCSP(=O)(O)O,0.588% [at 9.58 µM] (inactive),–
CN/C(=C\[N+](=O)[O-])NCCSCc1ccc(CN(C)C)o1,3.86% (inactive),–
CN1C[C@H](C(=O)N[C@]2(C)O[C@@]3(O)[C@@H]4CCCN4C(=O)[C@H](Cc4ccccc4)N3C2=O)C[C@@H]2c3cccc4[nH]cc(c34)C[C@H]21,-11% (inactive),–

# Tested on: not listed separately
# Assay: qHTS of pediatric cancer cell lines to identify multiple opportunities for drug repurposing: Confirmatory screen for SK-N-SH cells (AID 1347129);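 further: cells exposed to compound for 48 h before viability read; nearly all actives have a fitted effect of over 60% in size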;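 on activity change, negative = cytotoxic: plate controls were DMSO for no effect and bortezomib control for full effect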
# Conditions: SK-N-SH neuroblastoma cell viability; series mostly up to 46.1 µM; activity change, negative = cytotoxic: at the top concentration
# Outline: as §1
Structure (SMILES),"activity change, negative = cytotoxic",Potency
Nc1nc(N)c2nc(-c3ccccc3)c(N)nc2n1,-4.13% (inactive),–
C[C@]12CC[C@@H]3c4ccc(O)cc4C[C@@H](CCCCCCCCCS(=O)CCCC(F)(F)C(F)(F)F)[C@H]3[C@@H]1CC[C@@H]2O (stereo partly drawn),8.54% (inactive),–
C[n+]1cc2c3c(ccc2c2ccc4cc5c(cc4c21)OCO5)OCO3,–,1.44 µM (active)
C[C@]12C=CC(=O)C=C1CC[C@H]1[C@@H]3C[C@@H](O)[C@](O)(C(=O)CO)[C@@]3(C)C[C@H](O)[C@@]12F,-13.4% (inactive),–
NCCCNCCSP(=O)(O)O,-2.99% [at 9.52 µM] (inactive),–
CN/C(=C\[N+](=O)[O-])NCCSCc1ccc(CN(C)C)o1,1.91% (inactive),–

# Target: N-terminal Xaa-Pro-Lys N-methyltransferase 1 (Homo sapiens) (UniProt Q9BV86)
# Assay: qHTS Assay for Inhibitors of N-terminal methyltransferase 1 (NTMT1): LOPAC validation of the NTMT1 SAHH-coupled ThioGlo3 Assay (AID 1347143);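 further: SAH from peptide methylation measured as thiol fluorescence via SAHH coupling and ThioGlo3; nearly all actives have a fitted effect of over 70% in size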; on activity change, negative = inhibition: on the % scale 0 is the no-effect control and ±100 the full control effect
# Conditions: recombinant NTMT1, SAHH-coupled ThioGlo3 fluorescence; series mostly up to 114 µM; activity change, negative = inhibition: at the top concentration
# Outline: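 Inhibition of NTMT1 methylation of peptide SPKRIA is followed by converting SAH with SAHH and labelling the released thiol with ThioGlo3. Plates are read at 340/450nm before and 30 min after reagent addition, both at room temperature.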
# Sequence of N-terminal Xaa-Pro-Lys N-methyltransferase 1 (Homo sapiens) (Q9BV86 whole entry, looked up): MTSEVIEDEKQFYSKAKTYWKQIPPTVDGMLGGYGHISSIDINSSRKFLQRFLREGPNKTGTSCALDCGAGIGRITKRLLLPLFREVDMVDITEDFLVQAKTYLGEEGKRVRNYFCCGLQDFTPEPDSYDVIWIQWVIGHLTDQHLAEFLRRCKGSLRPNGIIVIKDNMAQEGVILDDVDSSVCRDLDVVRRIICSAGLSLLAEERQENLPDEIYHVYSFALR
Structure (SMILES),"activity change, negative = inhibition",Potency
OC(CCN1CCCCC1)(c1ccccc1)C1CCCCC1 (stereo not drawn),-12.7% (inactive),–
CC(=O)OC(C)C[N+](C)(C)C (stereo not drawn),-9.83% (inactive),–
COCCOC(=O)C1=C(C)NC(C)=C(C(=O)OC(C)C)C1c1cccc([N+](=O)[O-])c1 (stereo not drawn),-10.6% (inactive),–
COCCCC/C(=N\OCCN)c1ccc(C(F)(F)F)cc1,-18.8% (inactive),–
C[C@]12CC[C@@H]3c4ccc(O)cc4C[C@@H](CCCCCCCCCS(=O)CCCC(F)(F)C(F)(F)F)[C@H]3[C@@H]1CC[C@@H]2O (stereo partly drawn),16.9% (inactive),–
CCN(Cc1ccncc1)C(=O)C(CO)c1ccccc1 (stereo not drawn),-9.29% (inactive),–
C[n+]1cc2c3c(ccc2c2ccc4cc5c(cc4c21)OCO5)OCO3,–,44.7 µM (active)
Cc1nc2c([nH]1)c(=O)n(C)c(=O)n2Cc1ccco1,-14.7% (inactive),–
Cc1nc2sccn2c(=O)c1CCN1CCC(=C(c2ccc(F)cc2)c2ccc(F)cc2)CC1,-21.4% (inactive),–
COC(=O)[C@H]1[C@H]2C[C@@H]3c4[nH]c5cc(OC)ccc5c4CCN3C[C@H]2C[C@@H](OC(=O)c2cc(OC)c(OC)c(OC)c2)[C@@H]1OC,–,56.2 µM (active)
CC(C)[N+](C)(CCOC(=O)C1c2ccccc2Oc2ccccc21)C(C)C,-18.4% (inactive),–
CCN(CC)CCNC(=O)c1ccc(NC(C)=O)cc1,-8.94% (inactive),–
CC(=O)Oc1cc(C(C)C)c(OCCN(C)C)cc1C,-11.9% (inactive),–
C[C@]12C=CC(=O)C=C1CC[C@H]1[C@@H]3C[C@@H](O)[C@](O)(C(=O)CO)[C@@]3(C)C[C@H](O)[C@@]12F,-14.6% (inactive),–
COC(=O)C1=C(C)NC(C)=C(C(=O)OC(C)(C)CN(C)CCC(c2ccccc2)c2ccccc2)C1c1cccc([N+](=O)[O-])c1 (stereo not drawn),-18.6% (inactive),–
CCCNC(C)C(=O)Nc1ccccc1C (stereo not drawn),-7.78% (inactive),–

Structure (SMILES),"activity change, negative = inhibition",Potency
CCOC(=O)c1cnc2c(cnn2CC)c1NN=C(C)C,–,56.2 µM (active)
CNC1(C)C2CCC(C2)C1(C)C (stereo not drawn),0.737% (inactive),–
C(=C\c1ccccc1)/CN1CCN(C(c2ccccc2)c2ccccc2)CC1,-6.07% (inactive),–
O=C(O)CN(CCN(CC(=O)O)CC(=O)O)CCN(CC(=O)O)CC(=O)O,-5.85% (inactive),–
CCN1CCc2nc(N)oc2CC1,–,56.2 µM (active)
NC(=O)N1c2ccccc2C=Cc2ccccc21,-6.04% (inactive),–
NCCCNCCSP(=O)(O)O,-7.05% (inactive),–
CN1C[C@H](C(=O)N[C@]2(C)O[C@@]3(O)[C@@H]4CCCN4C(=O)[C@H](Cc4ccccc4)N3C2=O)C[C@@H]2c3cccc4[nH]cc(c34)C[C@H]21,-17.9% (inactive),–
CCCCCCCC/C=C\CCCCCCCC(=O)NCc1ccc(O)c(OC)c1,0.332% (inactive),–
CCCCCN(CCCCC)C(=O)C(CCC(=O)O)NC(=O)c1ccc(Cl)c(Cl)c1 (stereo not drawn),-0.612% (inactive),–
FC(F)(F)c1ccccc1-n1ccnc1,-15.8% (inactive),–
O=C1NCN(c2ccccc2)C12CCN(CCCC(c1ccc(F)cc1)c1ccc(F)cc1)CC2,-15.9% (inactive),–
CN1C(=O)CC[C@H]1c1cccnc1,66.2% (inactive),–
Brc1c(NC2=NCCN2)ccc2nccnc12,–,50.1 µM (active)
CCN1CCC[C@H]1CNC(=O)c1c(O)c(Cl)cc(Cl)c1OC,–,50.1 µM (active)
Cc1ccc(Cl)c(Nc2ccccc2C(=O)O)c1Cl,-0.602% (inactive),–
